In PMC11062922 (Nature Chemical Biology, 2023) one finds potency estimated from few doses data, which are given here for ten compounds.

Common to all, as to set-up: species or system human, MV4-11 + K-562 + COLO205 + SK-N-BE2 + OVCAR-8
The subject of experiment [1] is ABL1. Particulars: read-out: apparent Kd, n = 1.
The subject of experiment [2] is ABL2. The following applies: read-out: apparent Kd, n = 1.
The test system of experiment [3] is LCK. Particulars: read-out: apparent Kd, n = 1.
The subject of experiment [4] is PTK6. The following applies: read-out: apparent Kd, n = 1.
Experiment [5] has as its system RIPK2. The following applies: read-out: apparent Kd, n = 1.
Experiment [6] relates to CLK1. The following applies: read-out: apparent Kd; compound concentrations:100 nM and 1000 nM (sheet 'Samples'); n = 1.
Experiment [7] has as its system FYN. Particulars: read-out: apparent Kd, compound concentrations: 100 nM and 1000 nM (sheet 'Samples'), n = 1.
For experiment [8], the system named is HCK. Particulars: read-out: apparent Kd, compound concentrations: 100 nM and 1000 nM (sheet 'Samples'), n = 1.
Experiment [9] relates to RIPK3. Particulars: read-out: apparent Kd, compound concentrations: 100 nM and 1000 nM (sheet 'Samples'), n = 1.
Experiment [10] concerns YES1. The following applies: read-out: apparent Kd, compound concentrations: 100 nM and 1000 nM (sheet 'Samples'), n = 1.
In experiment [11] the test system is BCR. The following applies: read-out: apparent Kd, n = 1.
Experiment [12] concerns GAK. The following applies: read-out: apparent Kd, compound concentrations: 100 nM and 1000 nM (sheet 'Samples'), n = 1.
Experiment [13] has as its system TNK1. The following applies: read-out: apparent Kd; compound concentrations: 100 nM and 1000 nM (sheet 'Samples'), CATDS: 4.1915160463804002E-2; n = 1.
The test system of experiment [14] is CLK4. Particulars: read-out: apparent Kd; compound concentrations:100 nM and 1000 nM (sheet 'Samples'); n = 1.
Experiment [15] has as its system RET. The following applies: read-out: apparent Kd; compound concentrations: 100 nM and 1000 nM (sheet 'Samples'), CATDS: 4.15605904174959E-2; n = 1.
Experiment [16] concerns CSNK2A1;CSNK2A3. The following applies: read-out: apparent Kd; compound concentrations:100 nM and 1000 nM (sheet 'Samples'); n = 1.
Experiment [17] concerns CSNK2A2. Particulars: read-out: apparent Kd; compound concentrations:100 nM and 1000 nM (sheet 'Samples'); n = 1.
[18] abbreviates: compound concentrations:100 nM and 1000 nM (sheet 'Samples').

Like-named read-outs stand apart in the source and are kept apart here.

On to `Cn1cc(-c2cnc(N)c3c(-c4ccc5c(c4)CCN5C(=O)Cc4ccccc4)csc23)cn1` [GSK2593074A], for which the potency estimated from few doses was 563 nM in [1] (setting [18]); 641 nM in experiment [2] (setting [18]); 554 nM in experiment [3] (setting [18]); 1340 nM in experiment [4] (setting [18]); 120 nM in experiment [5] (setting [18]).

Turning to `CNc1nccc(-c2c(-c3ccc(F)cc3)ncn2C2CCN(C)CC2)n1` [SB-222903], the potency estimated from few doses is 389 nM in experiment [2] (setting [18]), 808 nM in experiment [6] and 433 nM in experiment [5] (setting [18]).

`COc1cc2nccc(Nc3ccc(Oc4ccccc4)cc3)c2cc1OC.Cl` [GI261656A]: the potency estimated from few doses in experiment [1] (compound concentrations: 100 nM and 1000 nM (sheet 'Samples'), CATDS: 4.9234778502166003E-2) was 661 nM; in experiment [7] (CATDS: 5.8520288071811297E-2) it was 360 nM; in [8] (CATDS: 0.224802192402594), 23.3 nM; in [3] (compound concentrations: 100 nM and 1000 nM (sheet 'Samples'), CATDS: 9.1462099087555204E-2) it was 115 nM; in [4] (compound concentrations: 100 nM and 1000 nM (sheet 'Samples'), CATDS: 8.1912311053812595E-2), 147 nM; in [5] (compound concentrations: 100 nM and 1000 nM (sheet 'Samples'), CATDS: 0.26781417161536297) it was 18.1 nM. The potency estimated from few doses in experiment [9] (CATDS: 5.1839194955901301E-2) is 542 nM; in experiment [10] (CATDS: 0.10993421284825), 78.7 nM.

As to `CC(=O)N1CCN(c2ccc(Nc3nccc(-c4sc(C(C)C)nc4-c4cccc(NS(=O)(=O)c5ccccc5)c4)n3)cn2)CC1` [GSK1645872A], the potency estimated from few doses in experiment [1] (compound concentrations: 100 nM and 1000 nM (sheet 'Samples'), CATDS: 2.9890665121479899E-2) was 746 nM; in experiment [2] (compound concentrations: 100 nM and 1000 nM (sheet 'Samples'), CATDS: 6.8030281480511795E-2), 166 nM; in experiment [11] (compound concentrations: 100 nM and 1000 nM (sheet 'Samples'), CATDS: 2.6881466096611999E-2), 991 nM; in [12] (CATDS: 3.3630312969228401E-2) it was 566 nM; in experiment [3] (compound concentrations: 100 nM and 1000 nM (sheet 'Samples'), CATDS: 2.6338913401390801E-2) it was 1050 nM; in experiment [5] (compound concentrations: 100 nM and 1000 nM (sheet 'Samples'), CATDS: 3.4620572917050799E-2) it was 532 nM. Also, the potency estimated from few doses was 381 nM in experiment [9] (CATDS: 4.0939196436341502E-2), 364 nM in experiment [13] and 324 nM in experiment [10] (CATDS: 4.4721674656853803E-2).

Consider `CC(=O)c1c(-c2ccncc2)[nH]c(-c2ccncc2)c1C` [GW493036X], for which the potency estimated from few doses in experiment [2] (setting [18]) is 482 nM; in experiment [11] (setting [18]), 277 nM; in experiment [6] it was 10.9 nM; in experiment [14], 1.62 nM; in experiment [5] (setting [18]), 1000 nM.

Turning to `Cn1cc(-c2ccc3c(c2)CCN3C(=O)Cc2cc(F)cc(C(F)(F)F)c2)c2c(N)ncnc21` [GSK2635225A], the potency estimated from few doses was 1130 nM in experiment [1] (compound concentrations: 100 nM and 1000 nM (sheet 'Samples'), CATDS: 0.14527180827686201); 647 nM in [2] (compound concentrations: 100 nM and 1000 nM (sheet 'Samples'), CATDS: 0.18446738219414099).

Take `N#Cc1cnc2cc(-c3cnc(CNCCN4CCOCC4)s3)ccc2c1Nc1ccc(Oc2ccccc2)cc1` [GW664114X]: the potency estimated from few doses was 1130 nM in experiment [1] (compound concentrations: 100 nM and 1000 nM (sheet 'Samples'), CATDS: 4.8325821133258902E-2); 831 nM in experiment [7] (CATDS: 5.3110051753070202E-2); 69.1 nM in [8] (CATDS: 0.211931822213385); 657 nM in experiment [3] (compound concentrations: 100 nM and 1000 nM (sheet 'Samples'), CATDS: 5.7694634687651798E-2); 361 nM in experiment [10] (CATDS: 7.4593421105350805E-2).

As to `Cc1ccc(O)cc1Nc1ccnc2ccc(C(C)(C)C)cc12` [GW856805X], the potency estimated from few doses in experiment [1] (compound concentrations: 100 nM and 1000 nM (sheet 'Samples'), CATDS: 2.7380804690978401E-2) was 1400 nM; in [2] (compound concentrations: 100 nM and 1000 nM (sheet 'Samples'), CATDS: 3.3299960088100697E-2), 317 nM; in experiment [11] (compound concentrations: 100 nM and 1000 nM (sheet 'Samples'), CATDS: 4.5684736172067801E-2), 79.1 nM; in experiment [7] (CATDS: 4.6328072424656697E-2), 75.5 nM; in [12] (CATDS: 4.7417196878279499E-2), 70 nM; in [4] (compound concentrations: 100 nM and 1000 nM (sheet 'Samples'), CATDS: 2.9493928233546299E-2) it was 718 nM. Also, the potency estimated from few doses was 111 nM in experiment [15]; 11.1 nM in experiment [5] (compound concentrations: 100 nM and 1000 nM (sheet 'Samples'), CATDS: 0.10546216310876699); 540 nM in experiment [9] (CATDS: 3.0648006837875299E-2).

Consider `N#Cc1cccc(Nc2nccc(-c3cnn4ncccc34)n2)c1` [GW778894X], for which the potency estimated from few doses was 3.93 nM in [6], 0.363 nM in [14], 603 nM in [16] and 601 nM in experiment [17].

`CN1CCN(Cc2ccc(-c3ccc4c(Nc5ccc(Oc6ccccn6)cc5)ccnc4c3)o2)CC1` [GW567140X]: the potency estimated from few doses in experiment [1] (compound concentrations: 100 nM and 1000 nM (sheet 'Samples'), CATDS: 9.3195013096343204E-2) was 147 nM; in experiment [7] (CATDS: 4.4615082678796297E-2), 675 nM; in [12] (CATDS: 3.56871929379163E-2) it was 1320 nM; in [8] (CATDS: 0.15093661180131901), 68.5 nM; in experiment [3] (compound concentrations: 100 nM and 1000 nM (sheet 'Samples'), CATDS: 4.8128660017474401E-2), 557 nM; in [4] (compound concentrations: 100 nM and 1000 nM (sheet 'Samples'), CATDS: 6.5275116077435802E-2), 284 nM. Besides, the potency estimated from few doses in [5] (compound concentrations: 100 nM and 1000 nM (sheet 'Samples'), CATDS: 0.141504972954966) was 75.4 nM; in experiment [9] (CATDS: 4.8755783013644902E-2), 540 nM; in experiment [10] (CATDS: 6.0479326827192301E-2) it was 332 nM.
